For 25 molecules, outcome and AC50 results are on record in PubChem BioAssay (EPA / NIEHS).

Records with an inconclusive call do not appear. Active and inactive are the calls of the source. Rule for the calls, unless noted: active = hit-call score of the fitted dose curve at least 0.9, where 1 is the maximum; inactive = score below 0.9.

Assay [1] is described as follows: ACEA_ER_80hr: ACEA Biosciences xCELLigence Real-Time Cell Analysis on Estrogen Receptor Agonism for Proliferation (AID 2282667; active = hit-call score of the fitted dose curve at least 0.9, where 1 is the maximum). The conditions noted are these: T47D proliferation, impedance (xCELLigence), 80 h. Put shortly:
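Estrogen-driven proliferation is captured as electrode impedance in T47D cells 80 h after compound addition. Test articles ran at 8 concentrations, 1:4 dilutions from 100 uM final, in two replicate plates.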

The nature of assay [2]: ATG_CRE_CIS: Attagene CIS-FACTORIAL HepG2 Assay for human cAMP Responsive Element (CRE) binding protein 3 (AID 2282926). The following applies: HepG2 CRE cis-reporter, Attagene multiplexed mRNA; actives raise or lower the signal. A digest of the protocol:
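Liver-derived HepG2, transfected with a CRE-containing reporter panel, exposed 24 h; transcript levels sized and quantified by capillary electrophoresis of labelled amplicons; signal changes either way referenced to vehicle.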

Assay [3] addresses CCAAT/enhancer-binding protein beta (Homo sapiens) (UniProt P17676). Description: ATG_C_EBP_CIS: Attagene CIS-FACTORIAL HepG2 Assay for human CCAAT/Enhancer Binding Protein (C/EBP) beta (AID 2282927). The following applies: HepG2 Attagene cis-factorial transcription factor reporter; actives raise or lower the signal. A digest of the protocol: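 Following a 24 h incubation with test chemical, transfected HepG2 cells yielded RNA whose reporter transcripts were quantified by RT-PCR and fluorescent capillary electrophoresis, with DMSO serving as baseline for bidirectional fitting.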

A short description of assay [4]: ATG_CMV_CIS: Attagene CIS-FACTORIAL HepG2 Assay for human CMV (Internal Marker) (AID 2282928).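 Note: endpoint acts as a background internal control marker rather than a target.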 The following applies: HepG2 CMV promoter reporter, transcription factor profiling; actives raise or lower the signal. A digest of the protocol: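 Bidirectional fits against DMSO are applied to reporter mRNA, read by RT-PCR with capillary electrophoresis, from HepG2 cells exposed 24 h. The endpoint serves as an internal CMV background marker within the cis-factorial reporter panel.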

The nature of assay [5]: ATG_DR4_LXR_CIS: Attagene CIS-FACTORIAL HepG2 Assay for human Liver X Receptor (LXR), DR4 submotif (AID 2282929). The conditions noted are these: HepG2 Attagene DR4 cis-reporter, mRNA transcription; actives raise or lower the signal. A digest of the protocol:
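The endpoint is DR4-element-driven reporter transcripts after 24 h chemical exposure of transfected HepG2 cells. These were measured via RT-PCR and capillary electrophoresis, and gain or loss of signal was fitted relative to DMSO controls.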

Assay [6] deals with Aryl hydrocarbon receptor (Homo sapiens) (UniProt P35869). The experiment in a line: ATG_Ahr_CIS: Attagene CIS-FACTORIAL HepG2 Assay for human Aryl Hydrocarbon Receptor (Ahr) (AID 2282930). The following applies: HepG2 AhR cis-factorial reporter transcription; actives raise or lower the signal. Put shortly:
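Values derive from bidirectional fitting against DMSO negative control. Underlying signal: cis-element reporter mRNA in transiently transfected HepG2, harvested 24 h post-dose and measured by RT-PCR plus capillary electrophoresis.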

The nature of assay [7]: ATG_AP_1_CIS: Attagene CIS-FACTORIAL HepG2 Assay for human Activator Protein 1 (AP-1) (AID 2282931). The following applies: HepG2 Attagene cis-factorial AP-1 reporter mRNA; actives raise or lower the signal. A digest of the protocol:
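Readout is reporter transcript level from endogenous transcription factor activity, quantified by RT-PCR with fluorescent primer extension and capillary electrophoresis. Transiently transfected HepG2 cells, 24 h exposure. Curves fitted both directions versus DMSO.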

Assay [8] is described as follows: ATG_AP_2_CIS: Attagene CIS-FACTORIAL HepG2 Assay for human Activator Protein 2 (AP-2) (AID 2282932). The following applies: HepG2 AP-2 cis-reporter, Attagene transcription factor profiling; actives raise or lower the signal. Put shortly:
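Assay in transfected HepG2 with promoter-regulated reporters, 24 h incubation after dosing. Signal is reporter mRNA fluorescence (RT-PCR, capillary electrophoresis), analysed for both increases and decreases relative to DMSO controls.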

Assay [9] in a line: ATG_BRE_CIS: Attagene CIS-FACTORIAL HepG2 Assay for human Bone Morphogenetic Protein (BMP) Response Element (BRE) (AID 2282933). The following applies: HepG2 BMP response element reporter, Attagene transcription factor profiling; actives raise or lower the signal. A digest of the protocol: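 Read-out: reporter mRNA induction quantified by RT-PCR and capillary electrophoresis after 24 h chemical exposure of transfected HepG2 cells. Endogenous factor activity on the BMP response element; gain or loss fitted against DMSO baseline.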

For assay [10], the target named is Retinoic acid receptor alpha (Homo sapiens) (UniProt P10276). Description: ATG_DR5_RAR_CIS: Attagene CIS-FACTORIAL HepG2 Assay for human Retinoic Acid Receptor Alpha (RARE), DR5 submotif (AID 2282934). The following applies: HepG2 Attagene cis-factorial RARE DR5 reporter, mRNA; actives raise or lower the signal. Put shortly: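 Endpoint fitted in both directions relative to DMSO as negative control. It reflects DR5 cis-element reporter mRNA induction in transiently transfected HepG2 cells, measured 24 h after dosing through RT-PCR and fluorescent capillary electrophoresis.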
Retinoic acid receptor alpha (Homo sapiens), sequence (P10276 whole entry, looked up): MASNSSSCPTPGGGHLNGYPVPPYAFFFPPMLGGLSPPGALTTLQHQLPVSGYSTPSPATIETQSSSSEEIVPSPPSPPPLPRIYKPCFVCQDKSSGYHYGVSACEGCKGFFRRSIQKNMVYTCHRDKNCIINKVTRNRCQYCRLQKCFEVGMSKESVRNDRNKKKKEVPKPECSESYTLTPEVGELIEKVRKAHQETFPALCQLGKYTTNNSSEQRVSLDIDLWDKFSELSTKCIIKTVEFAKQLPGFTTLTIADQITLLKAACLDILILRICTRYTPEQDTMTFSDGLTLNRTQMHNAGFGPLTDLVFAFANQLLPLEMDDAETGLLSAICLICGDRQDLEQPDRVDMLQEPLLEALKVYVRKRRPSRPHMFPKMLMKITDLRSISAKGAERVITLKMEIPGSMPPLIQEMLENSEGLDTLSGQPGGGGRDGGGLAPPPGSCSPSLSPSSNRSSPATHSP

Aryl hydrocarbon receptor (Homo sapiens), sequence (P35869 whole entry, looked up): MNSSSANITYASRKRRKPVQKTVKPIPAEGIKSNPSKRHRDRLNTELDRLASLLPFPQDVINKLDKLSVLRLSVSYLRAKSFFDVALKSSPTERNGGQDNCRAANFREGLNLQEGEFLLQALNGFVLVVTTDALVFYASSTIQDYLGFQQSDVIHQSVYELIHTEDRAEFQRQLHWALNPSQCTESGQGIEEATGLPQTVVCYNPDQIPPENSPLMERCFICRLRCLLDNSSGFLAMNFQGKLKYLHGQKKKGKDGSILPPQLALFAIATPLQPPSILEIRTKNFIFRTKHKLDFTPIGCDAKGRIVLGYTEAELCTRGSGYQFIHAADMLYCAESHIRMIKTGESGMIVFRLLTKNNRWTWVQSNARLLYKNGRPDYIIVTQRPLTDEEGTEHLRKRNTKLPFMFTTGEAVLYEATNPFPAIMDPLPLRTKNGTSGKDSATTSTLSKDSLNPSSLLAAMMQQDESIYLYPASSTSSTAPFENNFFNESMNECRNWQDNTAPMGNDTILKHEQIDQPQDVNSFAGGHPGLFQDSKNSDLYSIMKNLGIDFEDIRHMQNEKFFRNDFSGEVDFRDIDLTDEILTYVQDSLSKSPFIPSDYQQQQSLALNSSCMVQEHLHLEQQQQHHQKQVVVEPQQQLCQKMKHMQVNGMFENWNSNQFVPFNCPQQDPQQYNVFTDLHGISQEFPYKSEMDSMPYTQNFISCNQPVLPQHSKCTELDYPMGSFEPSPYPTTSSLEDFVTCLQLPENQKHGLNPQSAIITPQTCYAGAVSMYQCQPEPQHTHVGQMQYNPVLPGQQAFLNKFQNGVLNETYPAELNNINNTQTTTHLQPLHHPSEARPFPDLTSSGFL
CCAAT/enhancer-binding protein beta (Homo sapiens), sequence (P17676 whole entry, looked up): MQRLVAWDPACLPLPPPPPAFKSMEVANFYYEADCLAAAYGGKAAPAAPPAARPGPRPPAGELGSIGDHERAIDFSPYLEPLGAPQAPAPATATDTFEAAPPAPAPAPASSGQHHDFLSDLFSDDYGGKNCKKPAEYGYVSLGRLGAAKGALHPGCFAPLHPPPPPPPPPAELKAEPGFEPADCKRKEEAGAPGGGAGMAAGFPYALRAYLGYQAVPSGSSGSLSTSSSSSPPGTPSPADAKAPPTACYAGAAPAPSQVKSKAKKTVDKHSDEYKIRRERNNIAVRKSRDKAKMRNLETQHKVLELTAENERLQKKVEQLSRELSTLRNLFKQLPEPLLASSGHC

For `N#CC1(N)CCCCC1`, the result in assay [1], in assay [2], in assay [3], in assay [4], in assay [5] and in assay [6] was inactive. Further, the molecule was called inactive in assay [7], in assay [8], in assay [9] and in [10].
Take `CC=C(C)C=CC=C(C)C`: the molecule was called inactive in [1], in assay [2], in assay [3], in assay [4], in assay [5] and in assay [6]. Moreover, the molecule was classed as inactive in [7], in assay [8], in assay [9] and in assay [10].
Regarding `C=C(C)OC(C)=O`, the result in assay [1], in assay [2], in [3], in [4], in [5] and in assay [6] was inactive. Further, the outcome in [7], in assay [8], in assay [9] and in assay [10] was inactive.
Take `CC(C)CCOCc1ccccc1`: the molecule was classed as inactive in assay [1], in [2], in [3], in assay [4], in assay [5] and in assay [6]. Besides, the molecule was called inactive in assay [7], in [8], in assay [9] and in [10].
For `CC/C=C\CCOC(=O)c1ccccc1O`, the molecule was classed as inactive in assay [1], in assay [2], in assay [3], in assay [4], in assay [5] and in assay [6]. For the same molecule, the result in assay [7], in assay [8], in [9] and in assay [10] was inactive.
For `CCCCCC1=CCCC1=O`, the AC50 (usually the concentration at which the activity in the assay is half-maximal) in assay [1] is 106 nM (active). Besides, the call in assay [2], in assay [3], in [4], in assay [5], in assay [6] and in assay [7] was inactive. The molecule was called inactive in [8], in [9] and in assay [10].
On to `O=C(O)C1CCC(C(=O)O)CC1` (stereo not drawn), for which the outcome in assay [1], in assay [2], in assay [3], in assay [4], in [5] and in [6] was inactive. Further, the molecule was classed as inactive in assay [7], in [8], in assay [9] and in [10].
With `C/C=C/C=C/CCCCCCCO`, the result in assay [1], in assay [2], in assay [3], in assay [4], in assay [6] and in assay [8] was inactive. Moreover, the outcome in assay [10] was inactive. The half-maximal activity concentration (AC50) was 183 µM (active) in assay [5], 127 µM (active) in assay [7] and 156 µM (active) in [9].
With `CC(=O)OCc1ccccc1`, the result in assay [1], in assay [2], in assay [3], in assay [4], in assay [5] and in assay [6] was inactive. Besides, the result in assay [7], in [8], in assay [9] and in assay [10] was inactive.
On to `Cc1cccc(C(C)(C)C)c1O`, for which the result in [1], in [2], in [3], in assay [4], in [5] and in assay [6] was inactive. Besides, the outcome in assay [7], in assay [8], in assay [9] and in assay [10] was inactive.
For the molecule `CC(C)c1ccc(O)c(C(C)C)c1`, the result in assay [1], in [2], in [3], in [4], in assay [5] and in assay [6] was inactive. Besides, the outcome in [7], in assay [8], in [9] and in assay [10] was inactive.
`CCc1occc(=O)c1O`: the molecule was classed as inactive in assay [1], in assay [2], in assay [3], in assay [4], in assay [5] and in assay [7]. Moreover, the molecule was classed as inactive in assay [8], in [9] and in assay [10]. Also, the half-maximal activity concentration (AC50) in assay [6] was 65.6 µM (active).
With `O=C(O)C(F)(F)C(F)(F)C(F)(F)C(F)(F)C(=O)O`, the molecule was called inactive in assay [1], in assay [2], in [3], in assay [4], in [5] and in [6]. Further, the molecule was called inactive in [7], in [8], in assay [9] and in assay [10].
Take `CCOB(OCC)OCC`: the call in [1], in assay [2], in assay [3], in assay [4], in assay [5] and in [6] was inactive. Also, the outcome in assay [7], in assay [8], in assay [9] and in assay [10] was inactive.
Take `CCc1cccc(CC)c1`: the call in assay [1], in assay [2], in assay [3], in assay [4], in assay [5] and in assay [6] was inactive. In addition, the result in assay [7], in assay [8], in [9] and in [10] was inactive.
In the case of `Nc1ccc(C(=O)OCCCOC(=O)c2ccc(N)cc2)cc1`, the outcome in assay [1], in [2], in assay [3], in assay [4], in assay [5] and in assay [6] was inactive. The molecule was classed as inactive in [7], in assay [8], in assay [9] and in assay [10].
`CCCCCCCCCCCC(=O)OCC`: the molecule was called inactive in assay [1], in assay [2], in assay [3], in [4], in assay [5] and in [6]. The outcome in [7], in assay [8], in assay [9] and in assay [10] was inactive.
Take `CC(CCC(=O)O)(c1ccc(O)cc1)c1ccc(O)cc1`: the concentration at half-maximal activity (AC50) in [1] is 13400 nM (active). For the same molecule, the outcome in assay [2], in [3], in assay [4], in assay [5], in [6] and in assay [7] was inactive. Further, the molecule was called inactive in [8], in assay [9] and in [10].
For the molecule `CCCCC(CC)COC(=O)/C=C/c1ccc(OC)cc1` (stereo not drawn), the outcome in assay [1], in assay [2], in assay [3], in assay [4], in [5] and in [6] was inactive. Besides, the call in assay [7], in [8], in assay [9] and in assay [10] was inactive.
Take `CCC(C)(O)CCCC(C)C` (stereo not drawn): the molecule was called inactive in [1], in [2], in assay [3], in assay [4], in [5] and in assay [6]. The outcome in assay [7], in assay [8], in assay [9] and in assay [10] was inactive.
For the molecule `CC1OC(=O)C(C)OC1=O` (stereo not drawn), in assay [1], the AC50 was 169 nM (active). Besides, the outcome in [2], in assay [3], in assay [4], in assay [5], in [6] and in assay [7] was inactive. The molecule was called inactive in assay [8], in [9] and in assay [10].
With `O=C1CCCCC1C1CCCCC1` (stereo not drawn), the molecule was called inactive in assay [1], in assay [2], in assay [3], in assay [4], in assay [5] and in [6]. For the same molecule, the call in assay [7], in [8], in [9] and in assay [10] was inactive.
In the case of `CCOC(=O)CC(=O)c1ccccc1`, the outcome in assay [1], in assay [2], in assay [3], in assay [4], in assay [5] and in assay [6] was inactive. Further, the molecule was classed as inactive in [7], in assay [8], in [9] and in [10].
For the molecule `CCCCCCCCC(CO)CCCCCC` (stereo not drawn), the outcome in assay [1], in [3], in assay [6], in [8] and in assay [9] was inactive. In addition, the AC50 in assay [2] was 100 µM (active); in assay [4], 8.41 µM (active); in assay [5], 53 µM (active).
Take `CCOC(=O)OC(=O)OCC`: the molecule was called inactive in [1], in assay [2], in assay [3], in assay [4], in [5] and in assay [6]. Moreover, the call in [7], in assay [8], in assay [9] and in assay [10] was inactive.
